Sampled rows, rich in hits. Any-hit rate of the full collection: about 2%.
Mcl1 Noxa PPI – Mcl-1/Noxa interaction inhibition. Q07820. TR-FRET Mcl-1/Noxa peptide binding, 2 h. inhibition, % at 21.7 µM. actives 1.5% (n = 220,000). AID 1022;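 active means compounds that cut the protein-peptide binding signal by more than 50% relative to plate controls in a single-dose test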;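 further: His-tagged Mcl-1 with rhodamine Noxa BH3 peptide and terbium anti-His antibody; 0% = Mcl-1 plus Noxa peptide wells and 100% = peptide-only wells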
Target sequence (Q07820 whole entry, looked up): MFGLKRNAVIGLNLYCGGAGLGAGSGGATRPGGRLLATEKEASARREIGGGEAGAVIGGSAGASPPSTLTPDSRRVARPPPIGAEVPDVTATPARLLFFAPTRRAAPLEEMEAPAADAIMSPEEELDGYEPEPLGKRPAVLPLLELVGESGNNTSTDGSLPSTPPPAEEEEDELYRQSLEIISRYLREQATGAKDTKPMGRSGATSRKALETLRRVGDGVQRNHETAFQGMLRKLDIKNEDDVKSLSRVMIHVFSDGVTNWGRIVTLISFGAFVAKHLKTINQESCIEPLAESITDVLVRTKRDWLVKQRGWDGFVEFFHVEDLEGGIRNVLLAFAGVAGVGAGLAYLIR
Mcl1 Bid PPI – Mcl-1/Bid interaction inhibition | Q07820 | AID 1021 | inhibition, % at 21.7 µM | actives 0.97% (n = 220,000) | TR-FRET Mcl-1/Bid-Dy647 peptide binding, 1536-well;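 active means compounds that cut the binding signal by more than half at the single screening dose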;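 further: His-tagged Mcl-1 with europium anti-His antibody binding Bid BH3 peptide; 0% = Mcl-1 plus peptide wells and 100% = peptide-only wells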
MCL1-BIM inh – MCL1-BIM-BH3 interaction inhibition (human); Q07820; GST-MCL1 / FITC-Bim-BH3 fluorescence polarization; inhibition, % at 10.9 µM; actives 0.68% (n = 320,000); AID 2057;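 active means inhibition above the mean inhibition of all tested compounds plus 3 SD, set per campaign, cut at about 40% in these data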;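 further: 0% = DMSO wells and 100% = unlabeled Bim-BH3 peptide control; higher means more loss of mP so more displacement of Bim peptide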
Bim-Mcl-1 – disrupts Bim peptide binding to human Mcl-1. Bead-based flow cytometry, Bim peptide-Mcl-1 binding. actives 0.1% (n = 190,000). inhibition, % at 10 µM. AID 1009; in the data active means inhibition above about 40%;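 further: 0% = no compound tracer wells and 100% = peptide blocker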
Numbers without * were called inactive; x = no result given; ! = repeats disagree.

SMILES	Mcl1 Noxa PPI	Mcl1 Bid PPI	MCL1-BIM inh	Bim-Mcl-1
COCCCNC(CC(=O)Nc1cc(C)cc(C)c1)C(=O)O (stereo unspecified)	x	x	-5.4	x
O=c1cc(-c2ccccc2Cl)oc2c(NS(=O)(=O)c3cc(Cl)cc(Cl)c3O)ccc(O)c12	110.2*	70.2*	13.3	0.0
O=C(/C=C/c1ccc(Cl)cc1)NC(=S)Nc1ccc(NC(=O)c2ccco2)cc1	45.5	55.9*	10.1	-5.0
Cc1cn2c(-c3cccnc3)nnc2s1	-2.0	-11.4	0.3	-3.0
CC1=C(C(=O)OC2CCCCC2)C(c2ccc(F)cc2)NC(=O)N1 (stereo unspecified)	x	x	1.2	x
O=C(NC(=S)Nc1ccc(S(=O)(=O)Nc2nccs2)cc1)c1ccc(Br)o1	11.8	-49.3	0.2	-7.0
Cc1cc(/C=N/NC(=O)c2ccncc2)c(C)n1-c1ccccc1	17.6	-23.0	-1.8	-4.0
COc1ccc(N2CCC(CNC(=O)Nc3ccc(C)c(C)c3)C2)cc1 (stereo unspecified)	101.0*	3.2	9.3	-4.0
COc1ccccc1-c1nnc(NC(=O)c2ccc3c(c2)OCO3)s1	13.9	62.6*	-1.8	-2.0
CN(C)S(=O)(=O)c1cccc(NC(=O)c2cc3c(=O)n4ccccc4nc3s2)c1	-82.7	68.9*	-0.6	-2.0
O=C1CCCC2=C1C(c1ccc(O)c(O)c1)c1c(ccc3ncccc13)N2 (stereo unspecified)	78.8*	-44.2	52.1*	7.0
O=c1c2ccccc2sn1-c1cc(S(=O)(=O)N2CCOCC2)ccc1N1CCCC1	63.8*	-108.3	10.5	-16.0
O=C(NC(Cc1ccccc1)C(=O)O)/C(=C/c1ccc(F)cc1)NC(=O)c1ccccc1 (stereo unspecified)	14.7	7.4	6.3	-2.0
COc1ccc(/[N+]([O-])=C/c2ccoc2)cc1	x	x	5.7	x
CCN(CC)CCOC(=O)c1ccc(N/C=C(/C#N)c2nc(-c3ccc(OC)cc3)cs2)cc1	19.5	10.1	-28.4	x
C=CCOc1ccc(Br)cc1CNCCCN1CCOCC1	57.0*	33.1	6.9	-3.0
Cc1nnc(-c2cccc(Br)c2)c2cn(-c3ccccc3)nc12	21.1	0.8	-3.3	0.0
COc1ccc(N)cc1-n1c(C)ccc1C	21.3	-85.5	45.6*	2.0
O=C(Cc1cccs1)Nc1nc(-c2cccnc2)cs1	72.0*	-63.2	18.5	x
Cc1ccc(Cn2c(=N)c(C(=O)NCc3ccco3)cc3c(=O)n4ccccc4nc32)cc1	79.7*	3.1	22.2	-1.0
Cc1ccccc1NC(=S)N/N=C/c1ccc(O)cc1O	60.2*	-255.7	19.5	x
CCn1c(=O)c2ccccc2n(CC(=O)NC2CCCCC2)c1=O	x	x	-4.4	x
Cc1ccc(C(=O)NCCSc2ccccc2)cc1S(=O)(=O)Nc1ccccc1	x	1.5	11.3	0.0
COc1ccc(CCNC(=O)COc2ncnc3cc([N+](=O)[O-])ccc23)cc1	32.0	1.4	4.4	1.0
COc1cccc(N2CCN(C(=O)CSc3ccc(F)cc3)CC2)c1	8.5	-37.7	7.4	-2.0
SMILES	Mcl1 Noxa PPI	Mcl1 Bid PPI	MCL1-BIM inh	Bim-Mcl-1
CC1CCCCN1CC(=O)Nc1ccc2c(c1)OC(F)(F)O2 (stereo unspecified)	2.0	-8.0	-7.6	-1.0
COc1cc2cc3c(N)c(C(=O)NCc4ccco4)sc3nc2cc1OC	56.5*	-17.7	8.6	2.0
CC(C)NC(=O)C(=O)NCCCN1CCOCC1	16.8	-7.5	4.9	2.0
CN(C)c1ccc(NC(=O)CSc2nc(N)c(C(=O)Nc3ccc(N(C)C)cc3)s2)cc1	72.9*	-40.7	9.2	1.0
C=CCc1cccc2cc(C(=O)Nc3ccc(F)cc3)c(=O)oc12	5.3	-6.3	8.0	-8.0
COc1ccc(N2CCC(CNS(=O)(=O)c3cccc(C(F)(F)F)c3)C2)cc1 (stereo unspecified)	80.3*	5.6	4.4	0.0
CC(c1ccncc1)C(C)c1ccncc1 (stereo unspecified)	x	x	3.0	x
Cc1cc(=O)cc(C)n1-c1ccccc1N	x	x	10.6	x
CC(=O)Nc1ccc(NC(=O)CSc2nnc(-c3ccco3)o2)cc1	8.2	-16.1	0.3	-1.0
CCOc1ccc(OCCC(=O)N(CC)CC(=O)NCc2cccs2)cc1	x	x	0.5	x
OC[C@H]1OC(O)C[C@@H](O)[C@@H]1O (stereo partly specified)	x	x	1.0	x
CCN(CC)c1ccc(NC(=O)COC(=O)/C=C/c2nc3ccccc3s2)cc1	56.0*	-2.8	2.2	0.0
Cc1cc(SCC(=O)N/N=C/c2ccc(O)cc2O)nc2ccccc12	x	x	13.0	x
CCOC(=O)c1c(C)[nH]c(C)c1S(=O)(=O)N1CCOCC1	x	x	-1.2	x
NC1=NC(c2ccc(Cl)cc2)C(C(=O)c2ccccc2)N1 (stereo unspecified)	4.2	-38.9	-7.1	x
O=C(c1ccccc1Cc1ccccc1)N1CCN(S(=O)(=O)c2ccccc2Br)CC1	x	x	-3.0	x
Cc1cc2nc3c(=O)[nH]c(=O)[nH]c3nc2c([N+](=O)[O-])c1N	71.4*	-45.6	x	14.0
O=c1c2cc(N3CCOCC3)ccc2[nH]c(=S)n1Cc1ccco1	57.8*	-99.5	22.5	3.0
CN(C)c1oc(/C=C/c2cccs2)nc1S(=O)(=O)c1ccccc1	x	x	12.2	x
N#Cc1ccccc1S(=O)(=O)N1CCN(CC(O)COc2ccccc2F)CC1 (stereo unspecified)	x	x	-3.3	x
CCOC(=O)c1sc(SCC(=O)Nc2ccc(N(C)C)cc2)nc1N	72.5*	-41.3	16.6	-1.0
CCOC(=O)CNC(=O)C1CCN(S(=O)(=O)c2ccc(-c3nn[nH]n3)cc2)CC1	x	x	4.6	x
CC1CCCCC1NC(=O)CC1Oc2ccccc2NC1=O (stereo unspecified)	-16.3	52.2*	-9.9	x
COc1ccc(OC)c(CCNC(=O)Cn2sc3nc(C)cc(C)c3c2=O)c1	56.2*	-19.4	15.8	-10.0
Cc1nn(Cc2ccccc2)c(C)c1NC(=O)CSc1nc(C2CC2)nc2c1cnn2-c1ccccc1	3.5	62.6*	3.0	0.0
SMILES	Mcl1 Noxa PPI	Mcl1 Bid PPI	MCL1-BIM inh	Bim-Mcl-1
FC(F)C(F)(F)C(F)(F)C(F)(F)c1cc(-c2ccccc2)n[nH]1	21.3	12.4	-4.6	1.0
Cn1c2c(c(=O)n(C)c1=O)C(C(F)(F)F)(C(F)(F)F)N=C(c1ccccc1Cl)N2	2.6	-25.8	8.5	0.0
N#Cc1c2ccc(O)cc2n2ccccc12	42.8	-12.3	44.2*	11.0
COc1ccccc1/C=N/NC(=O)c1ccc(NC(=O)c2cccc([N+](=O)[O-])c2)cc1	11.3	-3.6	9.8	-3.0
O=C(NCc1nnc(SCC(=O)N2CCOCC2)o1)c1c(F)cccc1Cl	19.3	77.3*	-5.5	3.0
COc1ccc(/C=C/C(=O)NC(=S)Nc2cc3oc4ccccc4c3cc2OC)cc1	12.9	31.6	8.4	-3.0
Cc1ccc(/C=C/C(=O)Nc2sc3c(c2C#N)CCCC3)o1	51.5*	13.7	5.8	-4.0
CCc1ccc(NC(=O)c2noc3c2CCC3)cc1	40.7	6.5	25.6	-1.0
